Screening data from PubChem BioAssay.
ClpP mod – qHTS Assay for Activators of ClpP | Potency, µM (series often up to 57.5 µM), for the others: at the highest dose activity change, negative = active | hit rate 1.9% among 340,000 | purified B. subtilis ClpP, FRET peptide cleavage, 20 min | AID 651965, 2013; active means well fitted falling curve with a large enough effect; inconclusive means small, poorly fitted or top-dose-only effect; inactive means no such curve, though single readings can be large or run the other way; further: the source files actives as falling curves though it sought activators and does not explain the sign; nearly all actives have a fitted effect of over 65% in size
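ClpP 10 microg/mL final, pH 8 Tris/KCl buffer with BSA, glycerol, Tween-20; compound pinned in; FRET-FV substrate; RT 20 min; Ex320/Em430; ΔFRET vs ADEP 5.8 microM, DMSO, no enzyme.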
PTAP TSG101 blk – blocks PTAP/TSG101 interaction to inhibit HIV-1 budding; Q99816; Fluorescence polarization, FITC-PTAP peptide / Tsg101 binding; Potency, µM (highest dose often 115 µM), for inactives: at the highest dose activity change, negative = inhibition, most hits filed as inhibitors; 340,000 tested, under 10 active; active means well fitted inhibition curve with a large enough effect in the main read-out, with a control signal flat, not every such curve was filed as active; inconclusive means small, poorly fitted or top-dose-only effect, or effect the other way, or a change in a side signal; inactive means no such curve, though single readings can be large or run the other way; further: % of control where 0% means no effect
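Fluorescence polarization binding of Tsg101 binding domain (10 uM final) to FITC-labeled PTAP peptide (50 nM final) in HEPES pH 7.5 buffer with NaCl, Tween 20, EDTA, TCEP. Compounds added before peptide; binding 20 min at RT.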
Rango complex inh – inhibitors of Rango-importin beta complex formation. Rango CFP/YFP FRET sensor + importin beta, 45 min. Potency, µM (top dose mostly 92.2 µM), for the others: at the top dose inhibition of complex formation. hit rate 0.031% among 340,000. AID 540263; calls by dose curve;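 further: 0% = DMSO wells and 100% = buffer wells lacking importin beta; nearly all actives have a fitted effect of over 15% in size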
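FRET biosensor (snurportin 1 IBB flanked by EYFP and cerulean), 50 nM, with compound 5 min, then 0.125 microM importin beta in PBS, 1 mM DTT, 0.02% Tween-20, 0.1% BSA. CFP/YFP ratio read after 45 min at room temperature; pre-read flags interference.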
12-LOX inh – inhibitors of human 12S-lipoxygenase ALOX12. P18054. purified 12hLO, xylenol orange hydroperoxide absorbance. Potency, µM (series often up to 108 µM), for inactives: at the highest dose activity change, negative = inhibition, usual class: inhibitors. hit rate 1.1% among 580,000. AID 1671190; further: on the % scale 0 is the no-effect control and ±100 the full control effect
Target sequence (P18054 whole entry, looked up): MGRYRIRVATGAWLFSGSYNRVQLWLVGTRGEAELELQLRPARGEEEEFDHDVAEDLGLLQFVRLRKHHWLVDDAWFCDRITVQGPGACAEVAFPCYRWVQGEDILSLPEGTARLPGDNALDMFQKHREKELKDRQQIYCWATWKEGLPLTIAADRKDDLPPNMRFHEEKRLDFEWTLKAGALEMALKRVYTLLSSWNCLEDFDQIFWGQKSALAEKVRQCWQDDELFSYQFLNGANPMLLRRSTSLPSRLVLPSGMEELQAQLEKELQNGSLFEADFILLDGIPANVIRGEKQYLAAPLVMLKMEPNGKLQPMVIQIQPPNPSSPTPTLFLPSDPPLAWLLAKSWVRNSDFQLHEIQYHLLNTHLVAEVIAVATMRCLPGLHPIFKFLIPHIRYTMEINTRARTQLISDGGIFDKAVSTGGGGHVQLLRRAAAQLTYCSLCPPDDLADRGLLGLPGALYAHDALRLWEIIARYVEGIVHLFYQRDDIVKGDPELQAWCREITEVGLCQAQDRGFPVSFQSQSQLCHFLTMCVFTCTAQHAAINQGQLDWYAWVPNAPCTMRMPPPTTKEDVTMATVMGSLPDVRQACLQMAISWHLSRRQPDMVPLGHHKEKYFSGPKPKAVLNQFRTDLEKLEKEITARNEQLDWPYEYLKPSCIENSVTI
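Purified human 12hLO at 150 nM in 25 mM Hepes, 0.01% Triton X-100, pH 7.0, preincubated 15 min at room temperature with compound. Reaction started with 40 uM arachidonic acid, 30 min at room temperature. Hydroperoxide measured by Fe-xylenol orange, 573/405 nm absorbance ratio.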
TDP1 block – inhibitors of human tyrosyl-DNA phosphodiesterase TDP1. Q9NUW8. recombinant TDP1, AlphaScreen DNA substrate cleavage. Potency, µM (doses to about 130 µM), for the others: at the highest dose activity change, negative = inhibition, hits mostly inhibitors. hit rate 0.28% among 350,000. AID 485290; further: on the % scale 0 is the no-effect control and ±100 the full control effect; nearly all actives have a fitted effect of over 40% in size
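Enzyme-compound mixtures sat 15 min at room temperature, followed by a 5 min reaction with 15 nM final substrate and 10 min with AlphaScreen beads. Recombinant human Tdp1 was used at 1 nM final.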
Rango release inh – inhibitors of RanGTP-induced Rango-importin beta complex dissociation; AID 540253; O95149+P62826; hit rate 0.071% among 340,000; Biochemical FRET Rango-importin beta, RanGTP-induced dissociation; Potency, µM (highest dose often 46.1 µM), without a hit: top-dose activity change, negative = inhibition; calls by dose curve; further: % of control where 0% means no effect; nearly all actives have a fitted effect of over 45% in size
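Rango/importin beta premix (0.1/0.25 uM final), PBS + 1 mM DTT + 0.02% Tween-20 + 0.1% BSA; cpd 5 min RT; FRET pre-read; + RanGTP-RCC1 (0.6 uM Ran, 2 mM GTP, 0.2 uM RCC1); 45 min RT; FRET post-read, ex 430, em 486/530 nm.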
An asterisk follows results filed as active; ? = inconclusive; / = no result given; [ ] = remark or other dose. Rows were chosen to be rich in hits. Some 2.4% of all compounds tested hit in one or more screens of this group. Unless noted, the call rests on the fitted dose curve; in most records, active means well fitted curve in the direction sought with a large enough effect; inconclusive means small, poorly fitted or top-dose-only effect, or another doubt; inactive means no such curve, though single readings can be large; an effect the other way counts as inactive or inconclusive. Potency means the concentration at half of the fitted maximal effect.

SMILES	ClpP mod	PTAP TSG101 blk	Rango complex inh	12-LOX inh	TDP1 block	Rango release inh
Cc1cc(Oc2cccc(C#N)c2C#N)cc(Oc2cccc(C#N)c2C#N)c1	/	/	/	0.5%	/	/
C#CCN(C[C@H]1[C@H](OC(=O)NCC2CCCCC2)[C@H](OC(=O)NCC2CCCCC2)C[C@H]2C(=O)N(c3ccccc3)C(=O)[C@@H]12)S(=O)(=O)c1ccc(C)cc1	0.5%	/	/	44.7µM*	/	/
COc1cc(OC)cc(C(=O)NC(=S)Nc2ccc3c4c(cccc24)CC3)c1	3.6%	-0.3%	5.9%	?	5.3%	9.1%
O=C(CS(=O)(=O)Cc1ccccc1)Nc1nnc(C(F)(F)F)s1	/	-2.4%	-3.7%	6.8%	-6.6%	7.2%
Cc1cc(=O)oc2cc(NS(=O)(=O)c3ccccc3)ccc12	/	0.5%	-11.0%	?	0.0%	16.4µM*
COC(=O)Cn1c(=NC(=O)c2ccc(Cl)s2)sc2cc(F)ccc21	28.2µM*	-5.0%	2.3%	-6.3%	-2.3%	-6.7%
COc1cc2c(C#CCCCO)c(-c3ccc(C#N)cc3)oc(=O)c2cc1OC	14.1µM*	-0.7%	?	?	-0.4%	?
Cc1ccc(S(=O)(=O)N2CC(O)CC2C(=O)O)cc1 (stereo unspecified)	35.5µM*	-3.3%	-2.6%	-1.1%	/	2.7%
NC(=O)/C(=C/c1ccco1)C(N)=S	0.0%	-0.2%	?	?	10µM*	?
COCCNC(=O)c1c[nH]c2ccc(S(=O)(=O)N3CCC4(CC3)OCCO4)cc2c1=O	20µM*	-2.2%	0.0%	0.1%	4.6%	4.7%
CC1(C)CC2CC(C)(CN2C(=O)COC(=O)c2cccnc2Cl)C1 (stereo unspecified)	0.5%	-3.0%	-1.4%	15.5%	0.2%	26.8%
Cc1nn(CCc2nn[nH]n2)c2nc(-c3ccc(Br)cc3)cc(C(F)(F)F)c12	/	-3.2%	-3.0%	-16.6%	3.8%	0.2%
CN1CCCN(C(=O)Cc2ccc(OC(F)(F)F)cc2)c2ccccc21	/	/	/	6.7%	/	/
CC1(C)Cc2nc3sc4c(N(CCO)CCO)ncnc4c3cc2CO1	14.1µM*	-7.2%	-10.6%	-14.7%	8.7%	3.0%
O=[N+]([O-])c1cccc(-c2ccc(/C=N/NC(=S)Nc3ccccc3)o2)c1	2.0%	-5.0%	5.2%	-2.1%	11.1%	-1.1%
c1ccc2c(c1)[nH]c1c(NCC3CCCO3)ncnc12 (stereo unspecified)	28.2µM*	-7.5%	-4.8%	353.8%	3.9%	-7.4%
O=C(Nc1ccccn1)c1ccc(Br)c(S(=O)(=O)N2CCCCC2)c1	12.6µM*	-6.9%	?	10.0%	2.2%	?
Cc1nn2c(NC(C)C)c3c(nc2c1-c1ccccc1)CCC3	1.1%	1.7%	0.4%	-24.7%	-1.4%	11.6%
COc1ccc(/C=N/Nc2nnc(-c3ccccc3)c(=O)[nH]2)cc1	25.1µM*	-1.4%	-1.7%	17.9%	7.0%	-10.6%
COc1cc(Cl)c(C)cc1NC(=O)c1cc(=O)n2c(nc3ccccc32)s1	/	/	/	44.7µM*	/	/
Cc1ccc(OC(=O)c2cccc(C(=O)Oc3ccc(C)c(C)c3)c2)cc1C	/	/	/	9.9%	/	/
O=C(NC(=S)NCc1ccc2c(c1)OCO2)c1ccccc1	-1.7%	-3.3%	-2.3%	15.8µM*	5.8%	28.4%
COc1ccc(CN2C(=O)CO[C@H](c3ccc(NC(=O)c4ccc(F)cc4)cc3)[C@H]2CO)cc1	/	/	/	12.6%	/	/
COC(=O)c1ccc2[nH]c(C)c(CN3CCCC3)c(=O)c2c1	28.2µM*	-1.0%	-4.2%	-5.1%	-5.1%	10.7%
Cc1cc(C)n2nc(SCC(=O)N(C)C3CCCCC3)nc2n1	-2.2%	-4.7%	2.9%	-15.0%	-15.2%	-8.0%
SMILES	ClpP mod	PTAP TSG101 blk	Rango complex inh	12-LOX inh	TDP1 block	Rango release inh
Cc1ccc(-c2ccc3c(N)c(C(=O)Nc4cccc(C)c4)sc3n2)cc1	/	/	/	1.3%	/	/
COc1ccc(O)c(C(=O)c2cnn(C(=O)c3cccc(N(C)C)c3)c2)c1	22.4µM*	-1.2%	?	-8.2%	0.6%	0.0%
C[C@@H](NS(=O)(=O)c1ccccc1)c1onc(-c2cccnc2)c1C(=O)O	/	/	/	-3.4%[176 µM]	/	/
COc1ccc(OCc2nc(C3CN(C(=O)c4sccc4C)C3)no2)cc1	/	/	/	10.3%	/	/
Cn1c(=O)c2c(nc(N/N=C/c3cccs3)n2Cc2ccccc2)n(C)c1=O	-0.7%	-1.0%	0.2%	6.7%	6.7%	-10.5%
COCCNC(=O)c1cc2c(=O)n3cccc(C)c3nc2n(Cc2ccncc2)c1=N	28.0%	-7.7%	?	?	5.1%	?
